Laboratory results as given in PubChem BioAssay AID1159580 (chemical genetic matrix, 2015).
The whole screen tested about 5,500 compounds, of which about 2,000 (36%) were called active. About 18% were inconclusive and are not listed. No stated cut-off is given here; in the data, active means normalized growth mostly below about 0.91 (no sharp cut-off); inconclusive means no clear call, values can overlap the other calls; inactive means mostly above about 0.92. The list shows a part of the results.

Assay: chemical genetic growth profiling, strain panel (AID 1159580);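 further: tested at 20 µM; growth read once vehicle control cultures reached saturation at 30 °C; 1 = growth at the plate median or of vehicle wells; lower values mean less growth of the strain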
Conditions: S. cerevisiae deletion strains, growth OD

Measured: normalized growth

Cc1cn([C@H]2C=C[C@@H](CO)O2)c(=O)[nH]c1=O
inactive: locus YAL040C, strain CLN3, active compounds read low 0.999 | locus YCL061C, strain MRC1 (second series), active compounds read low 1.01 | locus YDR363W, strain ESC2, active compounds read low 0.976 | locus YER002W, strain NOP16, active compounds read low 1 | locus YGR078C, strain PAC10, active compounds read low 1.02 | locus YMR263W, strain SAP30, active compounds read low 0.998 | locus YMR307W, strain GAS1, active compounds read low 0.994 | locus YNL175C, strain NOP13, active compounds read low 0.993 | locus YNL197C, strain WHI3, active compounds read low 0.995 | locus YNL224C, strain SQS1, active compounds read low 1 | locus YNL322C, strain KRE1, active compounds read low 0.994 | locus YOR083W, strain WHI5 (second series), active compounds read low 1.06 | locus YPL055C, strain LGE1, active compounds read low 0.974 | locus YPL241C, strain CIN2, active compounds read low 1
